Measurements reported in PubChem BioAssay (NCI).
“And” between values parts separate entries of the source, which are not always exact repeats. Identical values can stand only once. The panel holds about 79,000 compounds, 15% with a hit somewhere; the sample as a whole holds those more often. More than one record can exist for a structure, and the calls need not agree. The source made the active and inactive calls. Rule as the data show it: active = growth inhibition above about 70%; inactive = the rest.

Columns and labels:
[1] = NCI Yeast Anticancer Drug Screen. Data for the rad50 strain (AID 155);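 also: 0% = growth of vehicle-only cultures of the same strain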; conditions: S. cerevisiae rad50 strain growth inhibition; at 50.0 µM; stronger effect = higher value
In short: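 Readout: growth inhibition relative to vehicle-treated cultures. Compound exposure was carried out in a genetically defined yeast strain deficient in DNA damage repair.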

[2] = NCI Yeast Anticancer Drug Screen. Data for the mec2-1 strain (AID 157); conditions: S. cerevisiae mec2-1 strain, at 50.0 µM, stronger effect = higher value
In short: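 Strain: mec2-1 (DNA repair/cell cycle alteration). Compound exposure, then growth measured; inhibition expressed relative to vehicle.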

[3] = NCI Yeast Anticancer Drug Screen. Data for the sgs1 mgt1 strain (AID 161);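 also: 0% = growth of cultures given vehicle only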; conditions: S. cerevisiae sgs1 mgt1 strain, at 50.0 µM, stronger effect = higher value
In short: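 Genetically altered yeast, compound exposure, growth inhibition relative to vehicle.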

[4] = NCI Yeast Anticancer Drug Screen. Data for the cln2 rad14 strain (AID 165);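 also: 0% = growth equal to vehicle treated cultures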; conditions: S. cerevisiae cln2 rad14 strain, at 50.0 µM, stronger effect = higher value
In short: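 Compounds are applied to the cln2 rad14 yeast strain, and growth is then compared with that of vehicle-treated cultures to give inhibition.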

[5] = NCI Yeast Anticancer Drug Screen. Data for the bub3 strain (AID 167); conditions: S. cerevisiae bub3 mutant strain, at 50.0 µM, stronger effect = higher value
In short: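 Readout: yeast growth inhibition, expressed relative to vehicle-only wells. The test organism is a mutant strain from a panel with lesions in DNA repair or checkpoint genes.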

[6] = NCI Yeast Anticancer Drug Screen. Data for the mlh1 rad18 strain (AID 175); conditions: S. cerevisiae mlh1 rad18 strain growth inhibition; at 50.0 µM; stronger effect = higher value
In short: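 Read-out is yeast growth inhibition, calculated against vehicle-only controls. The compound was applied to a strain engineered with DNA damage repair alterations.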

| Compound | growth inhibition [1] | growth inhibition [2] | growth inhibition [3] | growth inhibition [4] | growth inhibition [5] | growth inhibition [6] |
| --- | --- | --- | --- | --- | --- | --- |
| O=C(CCCC(=O)NO)NO | 5.4% (inactive) and 2.75% (inactive) | -2.25% (inactive) and 0.6% (inactive) | -1.3% (inactive) and -6.9% (inactive) | -8.15% (inactive) and -26.6% (inactive) | -5.05% (inactive) and -22.9% (inactive) | 2.65% (inactive) and -37.4% (inactive) |
| CC(=O)OCC1OC(n2c(=S)n(-c3ccccc3)c(=O)c3cc(Br)ccc32)C(OC(C)=O)C(OC(C)=O)C1OC(C)=O (centres undefined) | 4.85% (inactive) and -36.2% (inactive) | -1.9% (inactive) and -27.9% (inactive) | 1.4% (inactive) and -26.9% (inactive) | 5.25% (inactive) and 15.2% (inactive) | -14.6% (inactive) and -0.3% (inactive) | 12.5% (inactive) and -19.2% (inactive) |
| CC(=O)c1ccc(-c2ccccc2-c2ccccc2)cc1 | -9.3% (inactive) and 43.7% (inactive) | 5.95% (inactive) and 3.5% (inactive) | 3.6% (inactive) and 16.4% (inactive) | -21.2% (inactive) and -26.1% (inactive) | -0.3% (inactive) and 4.35% (inactive) | 1.15% (inactive) and 33.1% (inactive) |
| CC(C)CC(CC(C)C)=NNc1ccc([N+](=O)[O-])cc1[N+](=O)[O-] | -12.9% (inactive) and -0.9% (inactive) | 6.5% (inactive) and -18.6% (inactive) | -10% (inactive) and -6.9% (inactive) | -33.3% (inactive) and 19.9% (inactive) | 12.3% (inactive) and -10.9% (inactive) | -13.9% (inactive) and 19.4% (inactive) |
| CC(=O)N1CCN(C(C)=O)C2C1N(C(C)=O)CCN2C(C)=O (centres undefined) | -11.7% (inactive) and 11.8% (inactive) | -18.9% (inactive) and -10.6% (inactive) | -24.6% (inactive) and 11.8% (inactive) | -20.1% (inactive) and 27% (inactive) | -19.6% (inactive) and 19.8% (inactive) | -17.1% (inactive) and 35.9% (inactive) |
| NNC(=O)NC(N)=O | -48.6% (inactive) and -20.2% (inactive) | -26.1% (inactive) and -25.7% (inactive) | -27.2% (inactive) and -9.95% (inactive) | -20.4% (inactive) and -17.9% (inactive) | 1.2% (inactive) and -27.1% (inactive) | -4.3% (inactive) and -22.3% (inactive) |
| CC(N)(CCO)C(=O)O (centres undefined) | 1.25% (inactive) and -1.8% (inactive) | 11.9% (inactive) and -3% (inactive) | -5.95% (inactive) and -19.4% (inactive) | 1.4% (inactive) and -18% (inactive) | -5.5% (inactive) and 8.75% (inactive) | 3.95% (inactive) and 7.2% (inactive) |
| CC(C)(N)CCC(=O)O | 10.3% (inactive) and -0.25% (inactive) | 20.9% (inactive) and 3.7% (inactive) | 12.6% (inactive) and -1.85% (inactive) | -3.05% (inactive) and -7.2% (inactive) | -28.7% (inactive) and 11.1% (inactive) | 6.8% (inactive) and -3.15% (inactive) |
| Cn1c(=O)c(Br)cn(C2OC(CO)C3OC32)c1=O (centres undefined) | -6.35% (inactive) and -9.05% (inactive) | -0.8% (inactive) and -4.2% (inactive) | 18.1% (inactive) and 4.9% (inactive) | -19.4% (inactive) and -15.4% (inactive) | 25.4% (inactive) and -4.1% (inactive) | 4.15% (inactive) and -0.65% (inactive) |
| Cc1ccc(C(O)(C(F)(F)F)C(O)(c2ccc(C)cc2)C(F)(F)F)cc1 (centres undefined) | 36.8% (inactive) and 99.2% (active) | 1.9% (inactive) and 99.5% (active) | -12.8% (inactive) and 99.3% (active) | -10.2% (inactive) and 99.4% (active) | -8.85% (inactive) and 99.3% (active) | -5.75% (inactive) and 99% (active) |
| CCN(CC)CCCNC | 6.2% (inactive) and 26.6% (inactive) | -4.75% (inactive) and 7.75% (inactive) | 3.2% (inactive) and 3.7% (inactive) | 2.25% (inactive) and -25.1% (inactive) | -9.6% (inactive) and -4.5% (inactive) | 7.3% (inactive) and 25.2% (inactive) |
| Nc1cc(=O)[nH][nH]1 | -11.7% (inactive) and -11.5% (inactive) | -9.65% (inactive) and -5.8% (inactive) | -2.15% (inactive) and -22.4% (inactive) | -5.9% (inactive) and -7.35% (inactive) | -17.8% (inactive) and -0.2% (inactive) | -15.8% (inactive) and -9.2% (inactive) |
| Cc1ccc(S(=O)(=O)NN)cc1 | -8.7% (inactive) and 9.3% (inactive) | 2.3% (inactive) and -9.9% (inactive) | -3.6% (inactive) and 5.7% (inactive) | 2.5% (inactive) and 6.7% (inactive) | -30.2% (inactive) and 16.4% (inactive) | -20% (inactive) and 5.9% (inactive) |
| CN(C)COC(=S)S | -7.65% (inactive) and 4.05% (inactive) | -14.4% (inactive) and 3.65% (inactive) | -3.8% (inactive) and -1.7% (inactive) | -30.9% (inactive) and 3.55% (inactive) | 1.75% (inactive) and -5.5% (inactive) | -3.9% (inactive) and 2.1% (inactive) |
| O=[N+]([O-])c1ccc(N=Cc2ccc(Cl)cc2)cc1 | -0.2% (inactive) and 4.6% (inactive) | -6.05% (inactive) and 4.9% (inactive) | -23.2% (inactive) and -2.25% (inactive) | -0.2% (inactive) and -40.4% (inactive) | 5.85% (inactive) and 7.9% (inactive) | -4.15% (inactive) and -3.05% (inactive) |
| CC1C2C=CC(C2)C1C(=O)O (centres undefined) | 5.15% (inactive) and 13.9% (inactive) | 28.8% (inactive) and 5.1% (inactive) | -0.05% (inactive) and 5.85% (inactive) | -42% (inactive) and 9.65% (inactive) | 7.8% (inactive) and -1.95% (inactive) | 7.1% (inactive) and 11.2% (inactive) |
| COC1C(C)OCOC2COCOC21 (centres undefined) | 17.4% (inactive) and -6.3% (inactive) | 2.2% (inactive) and -13.2% (inactive) | 4.15% (inactive) and -8.6% (inactive) | 0.5% (inactive) and -19.8% (inactive) | 9.05% (inactive) and -3.8% (inactive) | 7.4% (inactive) and -0.45% (inactive) |
| CC(C)C1C=C2CCC3C(C)(C(=O)O)CCCC3(C)C2CC1 (centres undefined) | 79.6% (active) and 46.2% (inactive) | 68.2% (inactive) and 58.1% (inactive) | 22.8% (inactive) and 48% (inactive) | 73.7% (active) and 65.3% (inactive) | 65.2% (inactive) and 44.9% (inactive) | 81.7% (active) and 49.9% (inactive) |
| OCC1CCCCO1 (centres undefined) | 0.3% (inactive) and 1.8% (inactive) | -13.7% (inactive) and -6.7% (inactive) | 2.4% (inactive) and -24.7% (inactive) | -1.65% (inactive) and -37.9% (inactive) | 7.65% (inactive) and -10.8% (inactive) | 3% (inactive) and -8.4% (inactive) |
